The whole screen tested about 70,000 compounds, of which about 120 (0.17%) were called active. The full list was thinned out, with actives kept by preference. Unmarked numbers belong to inactive results. No stated cut-off is given here; in the data, active means inhibition above about 34%; inconclusive means no clear call, values can overlap the other calls; inactive means below about 11%.
biological target: Isocitrate dehydrogenase [NADP] cytoplasmic (Homo sapiens) (UniProt O75874); experiment: PubChem AID 624101; settings: IDH1 R132H reductase, diaphorase/resazurin fluorescence, 60 min; at 10 µM; active compounds read high;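 further: 0% = DMSO and 100% = no enzyme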
Sequence (O75874 whole entry R132H): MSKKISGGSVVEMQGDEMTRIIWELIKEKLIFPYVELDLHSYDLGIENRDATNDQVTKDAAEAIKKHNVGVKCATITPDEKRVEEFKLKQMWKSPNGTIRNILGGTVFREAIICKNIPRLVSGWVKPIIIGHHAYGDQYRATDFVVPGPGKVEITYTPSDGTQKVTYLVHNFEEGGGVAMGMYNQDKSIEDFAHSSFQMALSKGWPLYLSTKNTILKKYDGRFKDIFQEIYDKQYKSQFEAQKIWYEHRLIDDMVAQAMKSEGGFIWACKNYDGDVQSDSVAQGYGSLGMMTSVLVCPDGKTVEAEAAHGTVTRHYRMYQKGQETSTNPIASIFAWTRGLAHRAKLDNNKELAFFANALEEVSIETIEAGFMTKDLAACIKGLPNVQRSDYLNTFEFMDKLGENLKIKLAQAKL

**Q.** Which inhibition does the source give for `CO[C@H]1CN(C)C(=O)c2ccc(NC(=O)NC(C)C)cc2OC[C@H](C)N(Cc2cncnc2)C[C@@H]1C` here?
**A.** 0.214%

**Q.** With `COc1ccc(CNC(=O)C[C@@H]2CC[C@H](NC(=O)c3cccc(F)c3)[C@H](CO)O2)cc1` as the molecule, how does the inhibition read?
**A.** 0.0345%

**Q.** For `C[C@@H]1CN([C@@H](C)CO)C(=O)Cc2cc(NC(=O)CCCCCC(=O)Nc3ccccc3N)ccc2O[C@H]1CN(C)C(=O)Nc1ccc(C(F)(F)F)cc1`, which inhibition is on record?
**A.** 0.304%

**Q.** Which inhibition does the source give for `Cc1ccc(S(=O)(=O)NCC[C@H]2CC[C@@H](NC(=O)C3CCOCC3)[C@@H](CO)O2)cc1` here?
**A.** 0.168%

**Q.** Which inhibition does the source give for `O=S(=O)(N[C@@H]1CC[C@H](CCn2cc(C3(O)CCCC3)nn2)O[C@@H]1CO)c1ccc(Cl)cc1` here?
**A.** 0.461%

**Q.** `CO[C@@H]1CN(C)C(=O)c2ccc(NC(=O)C3CCCCC3)cc2OC[C@@H](C)N(Cc2nccs2)C[C@@H]1C` was tested. Which inhibition did it give?
**A.** 0.03%

**Q.** With `O=C(C[C@H]1C=C[C@H](NC(=O)CC2CC2)[C@H](CO)O1)NCc1ccc(Cl)cc1` as the molecule, how does the inhibition read?
**A.** -0.172%

**Q.** Which inhibition does the source give for `Cc1ccc(S(=O)(=O)N[C@H]2CC[C@H](CC(=O)NCc3ccccc3F)O[C@@H]2CO)cc1` here?
**A.** -0.113%

**Q.** For `CO[C@H]1CN(C)C(=O)c2cc(NC(C)=O)ccc2OC[C@H](C)N(C(=O)C2CC2)C[C@H]1C`, which inhibition is on record?
**A.** -0.354%

**Q.** How did the inhibition turn out when `COCC(=O)Nc1ccc2c(c1)OC[C@H](C)N(C(=O)COC)C[C@@H](C)[C@H](OC)CN(C)C2=O` was run?
**A.** -0.0515%

**Q.** Which inhibition does the source give for `COCC(=O)N(C)C[C@H]1Oc2cc(C#CC3CCCC3)ccc2S(=O)(=O)N([C@H](C)CO)C[C@@H]1C` here?
**A.** -1.42%

**Q.** `CN1CCN(C(=O)C[C@@H]2C[C@H]3c4cc(NC(=O)NC5CCCC5)ccc4O[C@H]3[C@H](CO)O2)CC1` was tested. Which inhibition did it give?
**A.** -0.193%

**Q.** How did the inhibition turn out when `O=C(C[C@@H]1C[C@@H]2c3cc(NC(=O)Cc4ccncc4)ccc3O[C@@H]2[C@H](CO)O1)NCc1cccc(F)c1` was run?
**A.** 0%

**Q.** How did the inhibition turn out when `O=C(C[C@@H]1C[C@@H]2c3cc(NC(=O)C4CCC4)ccc3O[C@@H]2[C@@H](CO)O1)NCc1ccccc1` was run?
**A.** 0.171%

**Q.** `O=C(C[C@H]1C[C@@H]2c3cc(NC(=O)CC4CC4)ccc3O[C@@H]2[C@H](CO)O1)NCc1cccnc1` was tested. Which inhibition did it give?
**A.** -0.193%

**Q.** For `O=C(Nc1ccccc1F)N[C@@H]1CC[C@H](CC(=O)N2CCCCC2)O[C@H]1CO`, which inhibition is on record?
**A.** 0.211%

**Q.** Which inhibition does the source give for `CO[C@@H]1CN(C)C(=O)c2ccc(NS(=O)(=O)c3cccc(C)c3)cc2OC[C@@H](C)NC[C@H]1C` here?
**A.** -0.0525%

**Q.** Which inhibition does the source give for `C[C@@H]1CN([C@H](C)CO)C(=O)c2cc(C#CC3CC3)cnc2O[C@@H]1CN(C)Cc1cccc(C(=O)O)c1` here?
**A.** -0.167%

**Q.** For `O=C(C[C@@H]1C=C[C@@H](NC(=O)c2ccccc2)[C@H](CO)O1)NCCc1ccncc1`, which inhibition is on record?
**A.** 0.0765%

**Q.** `O=C(N[C@H]1C=C[C@@H](CC(=O)N2CCCCC2)O[C@@H]1CO)c1ccc2c(c1)OCO2` was tested. Which inhibition did it give?
**A.** -0.0205%

**Q.** With `CO[C@H]1CN(C)C(=O)c2ccc(NC(=O)C3CC3)cc2OC[C@@H](C)N(C(=O)c2ccccn2)C[C@@H]1C` as the molecule, how does the inhibition read?
**A.** 0.315%

**Q.** With `O=C(N[C@H]1CC[C@H](CCn2cc(C3(O)CCCC3)nn2)O[C@H]1CO)C1CC1` as the molecule, how does the inhibition read?
**A.** -0.0085%

**Q.** For `CCS(=O)(=O)N[C@@H]1CC[C@@H](CC(=O)NCC2CC2)O[C@H]1CO`, which inhibition is on record?
**A.** -0.0912%

**Q.** With `Cc1cccc(S(=O)(=O)N[C@H]2CC[C@@H](CCNS(=O)(=O)c3ccccc3F)O[C@H]2CO)c1` as the molecule, how does the inhibition read?
**A.** 0.059%

**Q.** With `CS(=O)(=O)Nc1ccc2c(c1)[C@H]1C[C@H](CC(=O)NC3CCCC3)O[C@@H](CO)[C@H]1O2` as the molecule, how does the inhibition read?
**A.** -0.18%

**Q.** `Cc1ccc(S(=O)(=O)NCC[C@H]2CC[C@H](NC(=O)c3ccccn3)[C@@H](CO)O2)cc1` was tested. Which inhibition did it give?
**A.** -0.44%

**Q.** With `CO[C@H]1CN(C)C(=O)c2ccc(NC(=O)Nc3ccc4c(c3)OCO4)cc2OC[C@H](C)NC[C@H]1C` as the molecule, how does the inhibition read?
**A.** -0.152%

**Q.** How did the inhibition turn out when `CCC(=O)N(C)C[C@H]1Oc2cc(C#CCC(C)C)ccc2S(=O)(=O)N([C@H](C)CO)C[C@H]1C` was run?
**A.** -0.831%

**Q.** How did the inhibition turn out when `COc1ccccc1-c1cn(CC[C@H]2CC[C@@H](NC(=O)CCN3CCCCC3)[C@@H](CO)O2)nn1` was run?
**A.** -0.639%

**Q.** Which inhibition does the source give for `O=C(NCC[C@H]1CC[C@H](NC(=O)C2CC2)[C@@H](CO)O1)c1ccc(F)cc1` here?
**A.** 0.372%

**Q.** `CO[C@H]1CN(C)C(=O)c2ccc(NS(=O)(=O)c3ccccc3C)cc2OC[C@H](C)NC[C@H]1C` was tested. Which inhibition did it give?
**A.** -0.186%

**Q.** `O=C(Nc1cccc(Cl)c1)N[C@H]1CC[C@H](CCNC(=O)C2CCOCC2)O[C@H]1CO` was tested. Which inhibition did it give?
**A.** 0.082%

**Q.** Which inhibition does the source give for `CCCc1cn(CC[C@@H]2CC[C@@H](NS(=O)(=O)c3ccccc3Cl)[C@@H](CO)O2)nn1` here?
**A.** -0.18%

**Q.** For `COCC(=O)Nc1ccc2c(c1)C(=O)N(C)C[C@@H](OC)[C@@H](C)CN(C(=O)c1ccccc1)[C@@H](C)CO2`, which inhibition is on record?
**A.** 0.0325%

**Q.** For `C[C@H]1CN([C@@H](C)CO)C(=O)c2cc(-c3ccccc3F)cnc2O[C@H]1CN(C)C(=O)C1CCOCC1`, which inhibition is on record?
**A.** 0.288%

**Q.** `Cc1noc(C)c1S(=O)(=O)Nc1ccc2c(c1)C(=O)N([C@H](C)CO)C[C@H](C)[C@H](CN(C)S(C)(=O)=O)OCCCC[C@H](C)O2` was tested. Which inhibition did it give?
**A.** 2.45%

**Q.** Which inhibition does the source give for `C[C@@H]1CN([C@@H](C)CO)C(=O)c2cc(-c3ccccc3F)cnc2O[C@H]1CN(C)C(=O)C1CC1` here?
**A.** 0.564%

**Q.** `O=C(NCC[C@H]1CC[C@@H](NC(=O)C2CCCC2)[C@@H](CO)O1)c1cc(Cl)cc(Cl)c1` was tested. Which inhibition did it give?
**A.** -0.187%

**Q.** How did the inhibition turn out when `CO[C@@H]1CN(C)C(=O)c2cc(NC(=O)C3CC3)ccc2OC[C@@H](C)N(Cc2ccc(F)cc2)C[C@@H]1C` was run?
**A.** -0.084%

**Q.** Which inhibition does the source give for `CN1CCN(C(=O)C[C@H]2C[C@@H]3c4cc(NC(=O)NC5CCCC5)ccc4O[C@@H]3[C@@H](CO)O2)CC1` here?
**A.** 0.0955%

**Q.** How did the inhibition turn out when `COc1ccccc1-c1cn(CC[C@H]2CC[C@H](NC(=O)Cc3ccccn3)[C@H](CO)O2)nn1` was run?
**A.** 0.087%

**Q.** With `O=C(C[C@H]1C=C[C@@H](NC(=O)Nc2cc(F)ccc2F)[C@@H](CO)O1)NCc1ccc2c(c1)OCO2` as the molecule, how does the inhibition read?
**A.** -0.0695%

**Q.** For `O=C(NCC[C@@H]1CC[C@@H](NS(=O)(=O)c2cccc(F)c2)[C@H](CO)O1)C1CC1`, which inhibition is on record?
**A.** 0.164%

**Q.** Which inhibition does the source give for `CO[C@@H]1CN(C)C(=O)c2cc(NC(=O)c3ccc(F)cc3)ccc2OC[C@H](C)N(C(=O)CN(C)C)C[C@H]1C` here?
**A.** -0.235%

**Q.** Which inhibition does the source give for `Cc1ccc(S(=O)(=O)N[C@H]2CC[C@H](CC(=O)O)O[C@H]2CO)cc1` here?
**A.** -0.244%

**Q.** `CO[C@H]1CN(C)C(=O)c2cc(NC(=O)Nc3ccccc3)ccc2OC[C@@H](C)N(C(=O)Nc2c(C)noc2C)C[C@@H]1C` was tested. Which inhibition did it give?
**A.** -0.138%

**Q.** Which inhibition does the source give for `CO[C@H]1CN(C)C(=O)c2cc(NC(=O)C3CC3)ccc2OC[C@@H](C)NC[C@H]1C` here?
**A.** -0.162%

**Q.** How did the inhibition turn out when `COCc1cn(CC[C@H]2CC[C@H](NC(=O)c3ccncc3)[C@H](CO)O2)nn1` was run?
**A.** 0.111%

**Q.** `COc1ccc(-c2cn(CC[C@H]3CC[C@@H](N)[C@H](CO)O3)nn2)cc1` was tested. Which inhibition did it give?
**A.** 0.0195%

**Q.** For `COc1ccccc1CNC(=O)C[C@@H]1C[C@H]2c3cc(NC(=O)CN(C)C)ccc3O[C@H]2[C@@H](CO)O1`, which inhibition is on record?
**A.** -0.208%

**Q.** For `CCC(=O)N(C)C[C@@H]1Oc2cc(C#CC(C)(C)O)ccc2S(=O)(=O)N([C@@H](C)CO)C[C@@H]1C`, which inhibition is on record?
**A.** -1.91%

**Q.** How did the inhibition turn out when `O=C(C[C@@H]1C[C@@H]2c3cc(NS(=O)(=O)c4ccc(F)cc4)ccc3O[C@@H]2[C@H](CO)O1)N1CCCCC1` was run?
**A.** 0.296%

**Q.** With `CCCC(=O)Nc1ccc2c(c1)OC[C@H](C)N(S(=O)(=O)c1cn(C)cn1)C[C@@H](C)[C@H](OC)CN(C)C2=O` as the molecule, how does the inhibition read?
**A.** -0.504%

**Q.** How did the inhibition turn out when `CO[C@@H]1CN(C)C(=O)c2cc(NC(C)=O)ccc2OC[C@H](C)N(Cc2ccccc2F)C[C@@H]1C` was run?
**A.** -0.198%

**Q.** Which inhibition does the source give for `Cc1ccc(-c2ccc3c(c2)O[C@@H](CN(C)C(=O)CC2CC2)[C@@H](C)CN([C@@H](C)CO)S3(=O)=O)cc1` here?
**A.** -0.129%

**Q.** Which inhibition does the source give for `CN(C)CC(=O)Nc1ccc2c(c1)[C@H]1C[C@H](CC(=O)NCc3ccccc3)O[C@@H](CO)[C@H]1O2` here?
**A.** -0.369%

**Q.** For `O=C(Nc1ccc2c(c1)[C@@H]1C[C@H](CC(=O)N3CCOCC3)O[C@@H](CO)[C@@H]1O2)C1CCOCC1`, which inhibition is on record?
**A.** -1%

**Q.** How did the inhibition turn out when `CCC(=O)Nc1ccc2c(c1)C(=O)N(C)C[C@H](OC)[C@H](C)CN(Cc1ccccc1F)[C@H](C)CO2` was run?
**A.** 0.217%

**Q.** `O=C(C[C@H]1CC[C@@H](NC(=O)c2ccccc2)[C@@H](CO)O1)NCc1ccncn1` was tested. Which inhibition did it give?
**A.** -0.091%

**Q.** `Cc1ccc(S(=O)(=O)NCC[C@@H]2CC[C@H](NC(=O)CC3CC3)[C@H](CO)O2)cc1` was tested. Which inhibition did it give?
**A.** -0.044%

**Q.** `O=C(N[C@H]1CC[C@@H](CCNS(=O)(=O)c2ccc(Cl)cc2)O[C@H]1CO)c1cccc(F)c1` was tested. Which inhibition did it give?
**A.** -0.0045%

**Q.** Which inhibition does the source give for `O=C(NCC[C@H]1CC[C@@H](NC(=O)c2cnccn2)[C@H](CO)O1)Nc1ccc(Cl)cc1` here?
**A.** -0.362%

**Q.** Which inhibition does the source give for `COc1cccc(C(=O)Nc2ccc3c(c2)OC[C@H](C)NC[C@H](C)[C@H](OC)CN(C)C3=O)c1` here?
**A.** -0.351%

**Q.** Which inhibition does the source give for `CC(=O)N[C@H]1CC[C@H](CCNC(=O)C2CC2)O[C@H]1CO` here?
**A.** 0.591%

— PubChem BioAssay AID624101 (Broad Institute, 2012)
